Reference: PubChem BioAssay
Activity calls are given as the source filed them. Unless noted, how the calls were made is not given here.

Experiments:
[1] = compounds binding Alexa647 anti-His antibody – biochemical, small-molecule microarray, 635 nm fluorescence, artefact control for SMM control protein annotation, primary screen (AID 1128); conditions: higher = more signal;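 further: score merges feature fluorescence with signal-to-noise for each printed compound spot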
[2] = test system: Human papillomavirus type 1a E7 protein (residues 1-88); test: HPV1a E7 small-molecule binders, primary screen, biochemical, small-molecule microarray, residues 1-88, 635 nm (AID 1129); conditions: small-molecule microarray binding, fluorescence 635 nm; higher = more signal
[3] = molecular target: Focal adhesion kinase 1 (Homo sapiens) (UniProt Q05397); test: PTK2 protein binding on printed compound slides – biochemical, small-molecule microarray, 635/667 nm fluorescence, BSA, DTT, primary screen (AID 1130); conditions: 635 nm fluorescence, higher = more signal;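 further: composite of spot emission at 667 nm and signal to noise over triplicate slides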
Sequence of Focal adhesion kinase 1 (Homo sapiens) (Q05397 whole entry, looked up): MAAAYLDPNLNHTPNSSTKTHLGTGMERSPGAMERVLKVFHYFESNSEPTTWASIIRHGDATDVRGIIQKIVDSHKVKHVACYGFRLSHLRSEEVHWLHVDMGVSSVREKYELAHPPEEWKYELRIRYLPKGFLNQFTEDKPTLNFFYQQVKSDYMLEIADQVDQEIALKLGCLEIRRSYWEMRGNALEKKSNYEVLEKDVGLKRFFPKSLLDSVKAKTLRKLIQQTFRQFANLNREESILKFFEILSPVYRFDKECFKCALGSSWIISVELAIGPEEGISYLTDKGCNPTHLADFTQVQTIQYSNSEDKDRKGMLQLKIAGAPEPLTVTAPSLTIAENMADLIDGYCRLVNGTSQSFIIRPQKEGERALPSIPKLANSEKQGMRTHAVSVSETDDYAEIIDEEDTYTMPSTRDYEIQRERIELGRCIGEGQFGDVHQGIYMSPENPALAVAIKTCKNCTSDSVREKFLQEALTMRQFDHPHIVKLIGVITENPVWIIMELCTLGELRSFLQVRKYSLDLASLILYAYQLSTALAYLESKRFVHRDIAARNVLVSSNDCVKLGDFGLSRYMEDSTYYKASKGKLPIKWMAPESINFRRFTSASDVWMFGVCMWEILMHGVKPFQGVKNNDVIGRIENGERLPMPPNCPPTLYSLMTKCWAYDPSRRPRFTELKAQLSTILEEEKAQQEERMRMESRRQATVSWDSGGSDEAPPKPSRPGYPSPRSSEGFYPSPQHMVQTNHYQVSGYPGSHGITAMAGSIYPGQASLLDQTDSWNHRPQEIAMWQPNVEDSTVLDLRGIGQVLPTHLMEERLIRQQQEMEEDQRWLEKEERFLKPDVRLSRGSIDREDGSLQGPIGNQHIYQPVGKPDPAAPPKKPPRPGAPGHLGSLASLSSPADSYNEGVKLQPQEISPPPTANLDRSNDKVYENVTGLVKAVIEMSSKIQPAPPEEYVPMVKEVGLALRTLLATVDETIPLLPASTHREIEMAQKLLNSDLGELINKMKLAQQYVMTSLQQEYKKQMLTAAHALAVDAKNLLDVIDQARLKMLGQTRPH

[4] = test system: Fibrinogen (Alexa647-labelled); test: Alexa647-fibrinogen binding to printed small molecules – biochemical, small-molecule microarray, 635/667 nm fluorescence, artefact control for SMM control-protein annotation, profiling panel (AID 1131); conditions: fibrinogen-A647 binding fluorescence, higher = more signal;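 further: z-score merges 667 nm fluorescence with per-spot signal-to-noise over triplicate slides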
[5] = molecular target: Follistatin (Homo sapiens) (UniProt P19883); test: FST protein binding to printed compounds – biochemical, small-molecule microarray, 635/667 nm fluorescence, primary screen (AID 1132); conditions: 635 nm fluorescence, higher = more signal
Sequence of Follistatin (Homo sapiens) (P19883 whole entry, looked up): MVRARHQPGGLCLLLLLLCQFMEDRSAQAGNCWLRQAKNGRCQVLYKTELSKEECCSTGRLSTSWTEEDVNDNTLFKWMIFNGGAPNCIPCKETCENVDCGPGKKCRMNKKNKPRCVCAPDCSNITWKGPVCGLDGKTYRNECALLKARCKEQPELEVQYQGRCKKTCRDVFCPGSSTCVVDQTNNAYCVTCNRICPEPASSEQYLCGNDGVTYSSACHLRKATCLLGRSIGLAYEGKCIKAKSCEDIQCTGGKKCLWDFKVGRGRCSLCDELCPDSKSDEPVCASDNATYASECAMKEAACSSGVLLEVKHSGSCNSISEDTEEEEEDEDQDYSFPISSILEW

[6] = molecular target: Fibroblast growth factor 2 (Homo sapiens) (UniProt P09038); test: basic fibroblast growth factor binding to printed compounds – biochemical, small-molecule microarray, 635/667 nm fluorescence, primary screen (AID 1133); conditions: FGF2, fluorescence 635/667, higher = more signal
Sequence of Fibroblast growth factor 2 (Homo sapiens) (P09038 whole entry, looked up): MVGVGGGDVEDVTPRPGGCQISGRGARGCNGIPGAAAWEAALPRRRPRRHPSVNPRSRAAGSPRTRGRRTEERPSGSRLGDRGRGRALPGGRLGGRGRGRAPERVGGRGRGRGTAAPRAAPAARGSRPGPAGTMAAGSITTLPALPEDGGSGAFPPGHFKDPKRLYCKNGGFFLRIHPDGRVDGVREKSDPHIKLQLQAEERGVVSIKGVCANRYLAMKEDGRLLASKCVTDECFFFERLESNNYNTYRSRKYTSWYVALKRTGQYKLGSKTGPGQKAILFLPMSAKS

[7] = JC-1 mitochondrial potential readout, lung cancer cells – cell-based, A549, JC-1 fluorescence, basal, 24 h, 100 nL, profiling panel (AID 1138); conditions: higher = more signal;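 further: A549 lung adenocarcinoma cells under basal conditions with no added stimulus; test concentration not given here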
[8] = test system: Lefty1; test: Lefty1 protein binding to printed compounds – biochemical, small-molecule microarray, 635/667 nm fluorescence, primary screen (AID 1139); conditions: fluorescence 635/667, higher = more signal
[9] = test system: wheat germ agglutinin (Triticum aestivum), Alexa647-labelled; test: Alexa647-WGA lectin binding to printed small molecules – biochemical, small-molecule microarray, 635/667 nm fluorescence, artefact control for SMM control-protein annotation, profiling panel (AID 1140); conditions: WGA-A647 binding, 635 nm fluorescence, higher = more signal;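 further: score merges 667 nm feature emission with signal to noise over triplicate slides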
[10] = molecular target: Luciferin 4-monooxygenase (Photinus pyralis) (UniProt P08659); test: inhibition of purified Photinus pyralis luciferase – biochemical, luminescence, purified enzyme, 2006 set, primary screen (AID 1141); conditions: purified firefly luciferase, SteadyGlo luminescence, 30 min; higher = more signal, called active from +8 up or from −8 down;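 further: cell-free assay with purified firefly luciferase at 100 ng per well in PBS; test concentration not given here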
Sequence of Luciferin 4-monooxygenase (Photinus pyralis) (P08659 whole entry, looked up): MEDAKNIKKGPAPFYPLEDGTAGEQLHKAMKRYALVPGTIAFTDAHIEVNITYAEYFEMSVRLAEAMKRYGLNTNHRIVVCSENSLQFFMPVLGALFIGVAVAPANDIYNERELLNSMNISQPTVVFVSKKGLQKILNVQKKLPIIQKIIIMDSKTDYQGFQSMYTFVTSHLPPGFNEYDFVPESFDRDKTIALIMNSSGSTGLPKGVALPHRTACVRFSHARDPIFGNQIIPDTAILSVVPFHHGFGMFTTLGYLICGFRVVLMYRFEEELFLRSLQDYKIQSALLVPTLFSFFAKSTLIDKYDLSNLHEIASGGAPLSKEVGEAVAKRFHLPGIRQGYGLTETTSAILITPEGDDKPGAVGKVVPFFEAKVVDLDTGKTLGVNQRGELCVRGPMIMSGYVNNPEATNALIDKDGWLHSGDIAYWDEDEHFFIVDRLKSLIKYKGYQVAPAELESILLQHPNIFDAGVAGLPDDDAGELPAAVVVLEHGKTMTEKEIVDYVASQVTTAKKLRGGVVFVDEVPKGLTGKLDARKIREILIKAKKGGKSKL

[11] = test system: Wnt5a (protein binding on small-molecule microarray); test: small molecules binding Wnt5a protein – biophysical, small-molecule microarray, 635/667 nm fluorescence, primary screen (AID 1142); conditions: 635 nm fluorescence, higher = more signal;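 further: fluorescence read at 667 nm with signal to noise per printed feature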
[12] = ATP-based viability of Huh7 replicon cells – cell-based, CellTiter-Glo luminescence, basal, 48 h, cytotoxicity control for HCV replication inhibitor project, primary screen (AID 1143); conditions: higher = more signal, called active from +8 up or from −8 down;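 further: Huh7 hepatoma cells carrying a hepatitis C replication reporter with no stimulus; test concentration not given here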
[13] = Pseudomonas biofilm growth suppression – PAO1 strain, BacTiter-Glo luminescence, LB-PBS, primary screen (AID 1144); conditions: P. aeruginosa PAO1 biofilm, 12 h, higher = more signal
[14] = basal CRE-LacZ reporter activity in PC12 – cell-based, unstimulated, primary screen (AID 1145); conditions: no forskolin, luminescence, 4.5 h, higher = more signal, called active from +8 up or from −8 down
[15] = forskolin-driven CRE-LacZ activity in PC12 – cell-based, CRE-LacZ reporter, forskolin-stimulated, primary screen (AID 1146); conditions: luminescence, 4.5 h, higher = more signal, called active from +8 up or from −8 down;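 further: PC12 cells with 6xCRE LacZ reporter stimulated by forskolin 10 µM; beta-galactosidase reporter signal reflecting CREB driven transcription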
[16] = molecular target: Streptavidin (Streptomyces avidinii) (UniProt P22629); test: compounds binding control protein streptavidin – biophysical, small-molecule microarray, 635/667 nm fluorescence, artefact control for SMM compound annotation, primary screen (AID 1147); conditions: higher = more signal;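 further: signal reflects streptavidin binding to arrayed compounds as a control protein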
Sequence of Streptavidin (Streptomyces avidinii) (P22629 whole entry, looked up): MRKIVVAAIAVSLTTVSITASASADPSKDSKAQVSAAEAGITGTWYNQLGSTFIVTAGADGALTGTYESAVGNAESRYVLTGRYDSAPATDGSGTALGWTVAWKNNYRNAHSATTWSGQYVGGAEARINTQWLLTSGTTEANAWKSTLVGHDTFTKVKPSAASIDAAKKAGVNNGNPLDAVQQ

[17] = probe aInhba binding on compound microarray – biochemical, small-molecule microarray, 635/667 nm fluorescence, primary screen (AID 1148); conditions: higher = more signal;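 further: score merges 667nm spot fluorescence with signal-to-noise for antibody binding to printed compounds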
[18] = molecular target: Torsin-1A (Homo sapiens) (UniProt O14656); test: TOR1A wild-type binding on microarray – cell lysate, small-molecule microarray, lysate, 635/667 nm, primary screen (AID 1149); conditions: COS7 hTOR1A-WT lysate, 635 nm fluorescence, higher = more signal
Sequence of Torsin-1A (Homo sapiens) (O14656 whole entry, looked up): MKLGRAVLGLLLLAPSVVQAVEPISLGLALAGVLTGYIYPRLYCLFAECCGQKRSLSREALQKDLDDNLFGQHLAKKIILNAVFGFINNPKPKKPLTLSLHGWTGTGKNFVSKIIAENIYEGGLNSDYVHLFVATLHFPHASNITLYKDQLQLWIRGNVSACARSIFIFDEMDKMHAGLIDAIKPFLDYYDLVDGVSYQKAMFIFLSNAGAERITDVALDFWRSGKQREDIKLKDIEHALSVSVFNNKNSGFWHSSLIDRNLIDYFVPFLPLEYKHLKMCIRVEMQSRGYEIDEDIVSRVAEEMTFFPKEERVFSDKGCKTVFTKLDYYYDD

[19] = molecular target: Torsin-1A (Homo sapiens) (UniProt O14656); test: torsin A mutant lysate binding on microarrays – cell lysate, small-molecule microarray, COS7 lysate, 635/667 nm fluorescence, primary screen (AID 1150); conditions: COS7 hTOR1A mutant lysate, 635 nm fluorescence, higher = more signal;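 further: score pools 667 nm emission and signal to noise measuring lysate protein binding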
[20] = test system: Sonic hedgehog protein (Shh); test: Sonic hedgehog microarray binding compounds – biochemical, small-molecule microarray, 635/667 nm fluorescence, primary screen (AID 1151); conditions: 635 nm fluorescence, higher = more signal;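 further: Shh protein binding to compounds spotted on small-molecule microarray slides; score combines spot fluorescence intensity with signal-to-noise across triplicate slides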

Row | SMILES | composite z-score [1] | composite z-score [2] | composite z-score [3] | composite z-score [4] | composite z-score [5] | composite z-score [6] | z-score [7] | composite z-score [8] | composite z-score [9] | z-score [10] | composite z-score [11] | z-score [12] | z-score [13] | z-score [14] | z-score [15] | composite z-score [16] | composite z-score [17] | composite z-score [18] | composite z-score [19] | composite z-score [20]
1 | COC(=O)c1cn(C[C@@H](Cc2ccccc2)NC(=O)N[C@H](CO)CCc2oc(C(C)=O)c(C(=O)OC)c2C(=O)OC)nn1 | 1.42 | 0.533 | 0.192 | 0.729 | 1.02 | 0.86 | 0.642 | 1.17 | 0.235 | -0.373 (inactive) | 0.173 | -0.102 (inactive) | 0.201 (inactive) | 1.5 (inactive) | -0.981 (inactive) | 0.304 | 0.108 | 0.658 | 0.268 | 1.93
2 | COCCOC(=O)N1C(=O)[C@@]2(c3cc(C#CC4=CCCCC4)ccc31)[C@H](c1ccc(OCCO)cc1)N1[C@H](c3ccccc3)[C@H](c3ccccc3)OC(=O)[C@H]1[C@@H]2C(=O)NC[C@H](O)c1ccccc1 | 0.392 | 1.16 | 0.499 | 0.295 | 1.48 | 1.82 | -1.4 | 1.65 | -0.127 | -2.06 (inactive) | 0.552 | -2.18 (inactive) | 0.698 (inactive) | 0.354 (inactive) | -0.224 (inactive) | 0.785 | 0.801 | 0.818 | 0.51 | 1.85
3 | COC(=O)c1nc2oc1CC[C@@H](CO)NC(=O)N(C)Cc1cnnn1C[C@H](Cc1ccccc1)NC2=O | -0.0727 | -0.405 | -0.302 | 0.779 | -0.701 | -0.403 | 0.9 | -0.281 | 1.03 | 0.782 (inactive) | -0.202 | -0.0922 (inactive) | -1.19 (inactive) | 0.484 (inactive) | -0.826 (inactive) | -0.65 | -0.268 | -0.182 | -0.533 | 0.272
4 | C=CCN1Cc2ccccc2[C@H]2OC(c3ccc(OCCCO)cc3)=N[C@@]2(CC=C)C1=O | 2.47 | 1.23 | 1.12 | 0.59 | 1.54 | 1.87 | 1.33 | 0.834 | 0.619 | -0.107 (inactive) | 1.07 | -3.16 (inactive) | -0.746 (inactive) | 0.0594 (inactive) | -1.58 (inactive) | 0.998 | 0.268 | 1.08 | 0.475 | 1.91
5 | COc1cc2c(cc1OC)CN(C(=O)[C@@H]1[C@H]3C(=O)O[C@H](c4ccccc4)[C@H](c4ccccc4)N3[C@H](c3ccc(OCCO)cc3)[C@@]13C(=O)Nc1ccccc13)CC2 | 1.04 | 1.25 | 0.164 | 0.971 | 1.31 | 1.26 | -0.957 | 1.19 | 1.3 | -1.65 (inactive) | 0.758 | -1.06 (inactive) | -1.46 (inactive) | 0.829 (inactive) | -0.437 (inactive) | 0.607 | 0.188 | 1.06 | 0.858 | 1.93
6 | COc1ccc(CN(C2=CC[C@@]3(C(N)=O)C(=O)C(Cl)=C(Cl)C(=O)[C@@]3(C#N)C2)S(=O)(=O)c2ccc(Br)cc2)cc1 | 1.89 | 0.289 | 0.0558 | 0.115 | -0.539 | -0.537 | -1.87 | -0.53 | 0.324 | -5.26 (inactive) | -0.0312 | -3.6 (inactive) | -0.897 (inactive) | 33.6 (active) | 119 (active) | 0.62 | -0.0006 | 0.385 | 0.448 | -0.245
